# The campaign covered roughly 310,000 compounds. About 17,000 (5.5%) were called active. Not shown: some 11% with an inconclusive outcome. The list comes from a sample in which actives are over-represented; it also holds similar structures and randomly drawn compounds. Values without a mark were called inactive. The call rests on the fitted dose curve; in most records, active means well fitted inhibition curve with a large enough effect; inconclusive means small, poorly fitted or top-dose-only effect, or effect the other way; inactive means no such curve, though single readings can be large or run the other way.
# Target: Nuclear receptor ROR-gamma (Mus musculus) (UniProt P51450)
# Experiment: qHTS for inhibitors of ROR gamma transcriptional activity; further: nearly all actives have a fitted effect of over 60% in size
# Conditions: Drosophila S2 Gal4-RORgamma UAS-luciferase reporter, 20 h; series mostly up to 53.6 µM; activity change, negative = inhibition: at the top concentration
# Method in brief: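 Compounds are pin-transferred onto Drosophila Schneider cells expressing a copper-inducible Gal4–ROR gamma transactivation domain fusion. After 1 hr, copper sulfate is added to 700 uM final; luciferase is read 20 hr later.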
# On the % scale 0 is the no-effect control and ±100 the full control effect; potency means the concentration at half of the fitted maximal effect.
# Chain of Nuclear receptor ROR-gamma (Mus musculus) (P51450 whole entry, looked up): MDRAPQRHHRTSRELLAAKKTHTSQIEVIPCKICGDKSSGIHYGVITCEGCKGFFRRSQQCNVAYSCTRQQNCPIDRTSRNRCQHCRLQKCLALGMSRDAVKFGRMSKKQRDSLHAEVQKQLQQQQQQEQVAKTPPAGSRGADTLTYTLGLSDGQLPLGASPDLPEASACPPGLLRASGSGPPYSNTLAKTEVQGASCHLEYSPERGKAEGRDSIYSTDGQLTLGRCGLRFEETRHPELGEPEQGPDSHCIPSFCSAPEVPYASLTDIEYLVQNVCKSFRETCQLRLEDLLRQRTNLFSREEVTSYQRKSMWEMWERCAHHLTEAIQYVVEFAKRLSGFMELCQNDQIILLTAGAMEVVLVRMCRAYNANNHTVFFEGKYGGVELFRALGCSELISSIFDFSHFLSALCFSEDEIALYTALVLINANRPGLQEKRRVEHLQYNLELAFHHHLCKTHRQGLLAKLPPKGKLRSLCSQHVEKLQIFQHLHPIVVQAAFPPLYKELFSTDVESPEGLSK
SMILES,"activity change, negative = inhibition",Potency
Cc1[nH]n(-c2ccccc2)c(=O)c1/C=N/NC(=O)c1ccoc1C,–,0.251 µM (active)
Cc1nn(CC(=O)Nc2nc3ccccc3s2)c(C)c1[N+](=O)[O-],5.91%,–
CCOC(=O)C1CCCN(CCSc2ccc(C)cc2)C1 (centres undefined),-23%,–
COc1ccc(-c2n[nH]c(C)c2-c2ccc(OC)c(OC)c2)c(O)c1,–,10 µM (active)
CC1=NN(C(=O)CCc2ccccc2O)C(O)(C(F)(F)F)C1 (centres undefined),–,8.91 µM (active)
Cc1ccnc(N2CCCC(C(=O)NC3CC3)C2)n1 (centres undefined),1.65%,–
COC(=O)c1ccccc1NC(=O)CSc1nc2c(c(=O)[nH]1)CCC2,-15.8%,–
O=C(O)CCn1c(O)c(C=C2N=c3ccccc3=N2)sc1=S,–,0.794 µM (active)
CCC1S/C(=N/N=C/c2ccco2)NC1=O (centres undefined),–,1.26 µM (active)
COc1cc(/C=N/NC(=O)c2ccccc2)ccc1OS(=O)(=O)c1ccccc1,-13.4%,–
O=c1c2ccccc2nc2n1C1(CCCCC1)Cc1ccccc1-2,13.3%,–
COc1cc(N2C(=O)CSC2=S)cc(OC)c1OC,-36%,–
Cc1cccc(OCC(=O)Nc2ccc(NC(=O)c3ccco3)c(C)c2)c1,-0.762%,–
C/C(CC(=O)Nc1ccc(N(C)C)cc1)=N\NC(=O)c1ccccc1F,-23%,–
CCC(C)NC(=O)c1c(N)n(/N=C/c2cccs2)c2nc3ccccc3nc12 (centres undefined),–,10 µM (active)
CCCC(=O)N1CCC(CCC(=O)NC2CC2)CC1,-12.6%,–
CCOc1ccc(N(CC(=O)NCC2CCCO2)S(=O)(=O)c2ccc(C)cc2)cc1 (centres undefined),-1.53%,–
Cn1c(Nc2ccccc2)cc(=O)n(C)c1=O,-4.42%,–
COc1ccc(/C=C2\SC(=O)N(CCC(=O)NC3CCS(=O)(=O)C3)C2=O)cc1 (centres undefined),-44.2%,–
COc1ccc(Cl)cc1C(=O)NNC(=S)NC1CCCC1,–,11.2 µM (active)
CCOc1ccc(N(CC(=O)NCCOc2ccccc2OC)S(=O)(=O)c2ccccc2)cc1,-29.8%,–
Cc1nn2c(=O)cc(COC(=O)c3ccc(NC(=O)C(C)(C)C)cc3)nc2s1,10.3%,–

SMILES,"activity change, negative = inhibition",Potency
CCN(C(=O)C1CCCN(c2nc(-c3ccc(OC)cc3)no2)C1)c1ccc(OC)cc1 (centres undefined),38.9%,–
COc1cccc(C(O)c2nc3ccccc3n2C)c1 (centres undefined),-0.976%,–
CCN(CC)c1ccc(/C=N/Nc2nc(C)cc(C)n2)c(O)c1,–,1.78 µM (active)
Cc1cccnc1CCNC(=O)C1CCC(=O)N(Cc2cccc(F)c2)C1 (centres undefined),0.715%,–
Cc1ccc(-c2csc(NC(=O)Cc3cccs3)n2)cc1C,5.64%,–
CCOC(=O)CN/C=C(\C#N)c1ccc(F)cc1,4.9%,–
Cc1ccc(S(=O)(=O)c2nc(-c3cccs3)oc2NCc2cccnc2)cc1,7.35%,–
CC(=O)Nc1ccc(S(=O)(=O)Oc2ccc(Br)cc2C(=S)N2CCOCC2)cc1,7.9%,–
Cc1cc(C)c2c(NC(=O)C3CC3)nn(C)c2n1,10.5%,–
O=C(NC1CCCC1)C(c1ccco1)N(C(=O)c1ccco1)c1ccc(F)cc1 (centres undefined),-1.35%,–
COc1ccc(CCN2CC(C(=O)NCCN3CCNC3=O)CCC2=O)cc1 (centres undefined),-12.8%,–
Cc1ccc2nc(N(CCN(C)C)C(=O)C3=COCCO3)sc2c1,-8.72%,–
Cc1cc(C)c(OCC(=O)N/N=C/c2ccco2)c(C)c1,-10.1%,–
COc1ccccc1-n1c(-c2cc(-c3ccco3)[nH]n2)n[nH]c1=S,-40.9%,–
Cc1ccc(C(=O)Oc2ccc(C(=S)N3CCOCC3)cc2)cc1,29.2%,–
COc1ccc(CNc2nc3c(c(=O)[nH]c(=O)n3C)n2Cc2ccccc2)cc1,8.46%,–
CC1=C(C(=O)OCC2CCCCC2)C(c2ccc(F)cc2)NC(=O)N1 (centres undefined),44%,–
O=C(COC(=O)/C=C/c1cccs1)NC1CCCCC1,21.6%,–
CC1CCN(C(=O)Cn2nnnc2CN2CCOCC2)CC1,-26.6%,–
Cc1cccc(NC(=O)COC(=O)CCc2ccccc2)c1C,-18.4% [at 1.91 µM],–
Cc1cccc(-c2nc(CS(=O)CC(=O)NC(C)CCc3ccccc3)c(C)o2)c1 (centres undefined),43.4%,–
COC(=O)c1ccc(CN2CCC(CO)(Cc3ccc(OC)cc3)CC2)cc1,4.46%,–

SMILES,"activity change, negative = inhibition",Potency
CCN1CCN(c2ccc(NC(=O)c3cnccn3)cc2)CC1,-33.7%,–
COc1ccc(C(=O)NCc2nnc(SCC(=O)NC3=NCCS3)n2C)cc1,0.365%,–
O=C(O)c1ccc(N/N=C/c2ccc3ncccc3c2)cc1,–,0.398 µM (active)
CCOc1ccc(S(=O)(=O)N2CCN=C2Cc2ccccc2)cc1C,-32.3%,–
Cc1ccc(C(=O)NC(=S)Nc2ccc(N3CCOCC3)cc2)cc1,–,6.31 µM (active)
CS(=O)(=O)N(CC(=O)Nc1ccc(F)cc1)C1CCCCC1,-10.2%,–
CC(C)c1c(C(=O)N/N=C/c2ccccc2C(=O)O)nnn1-c1nonc1N,0.169%,–
Cc1nn(Cc2ccccc2)c(C)c1NS(=O)(=O)c1ccccc1,23.2%,–
CCN1C(=S)N[C@@H](c2cccc(C(F)(F)F)c2)C(C(=O)OC)=C1C,-38.5%,–
COc1ccc(NC(=O)C/C(C)=N/NC(=O)c2cnccn2)cc1Cl,20.1%,–
CNC(=O)C1CCN(S(=O)(=O)c2c(C)noc2/C=C/c2cccc(C)c2)CC1,-5.56%,–
Cn1cc(/C=C/c2nc3ccccc3c(=O)n2-c2cccc([N+](=O)[O-])c2)c2ccccc21,0.991% [at 10 µM],–
Cc1c(C(C)(C)O)[nH]c2ccc(C#N)cc12,14.1%,–
Cc1ccc(CC2CC(=O)N(c3cc(C)ccc3C)C2=O)cc1 (centres undefined),29.6%,–
C=C1C(=CC=C2CCC[C@@]3(C)[C@@H]2CC[C@H]3[C@H](C)CCCC(C)C)C[C@@H](O)C[C@@H]1O,–,12.6 µM (active)
CCCCCC(=O)Nc1ccc(C(=O)N/N=C/c2ccc([N+](=O)[O-])cc2)cc1,-44.8%,–
COc1ccc(C(=O)NCC(=O)N/N=C/c2cccnc2)cc1,-17.1%,–
COc1ccc(CCNC(=O)c2ccccc2OCc2ccccc2)cc1,23%,–
Cc1ccc2cc(C)c(N3CCN(c4ccc(F)cc4)CC3)nc2c1,25.8%,–
O=C(Nc1ccccc1)C1CC(=O)n2c(nc3ccccc32)N1 (centres undefined),-22%,–
Cc1cc(NC(=O)CCC2COc3ccccc3O2)no1 (centres undefined),39.4%,–
CC(C)c1ccc(N2CCN(C(=O)c3ccccc3NC(=O)/C=C(\C(=O)O)c3ccccc3)CC2)cc1,–,3.16 µM (active)

SMILES,"activity change, negative = inhibition",Potency
Cc1ccc(C(=O)NCC(=O)OCc2nnc(-c3ccccc3)o2)cc1,23.9%,–
Cc1nc2ccc(S(=O)(=O)N(C)CC(=O)NC(C)c3ccccc3)cc2s1 (centres undefined),6.35%,–
O=c1c2cc(Br)ccc2nc(-c2cccc(Cl)c2)n1O,–,12.6 µM (active)
CCn1c(NCCc2ccc(OC)c(OC)c2)nc2c1c(=O)n(C)c(=O)n2C,15%,–
Cc1cc(=O)oc(C)c1C(=O)N1CCCCC1,1.13%,–
Cc1ccc(/C=C2\SC(=S)N(CCC(=O)Nc3ccc(O)cc3)C2=O)cc1,-15.4%,–
COc1ccccc1N=Cc1c(O)c2ccccc2oc1=O,-38.7%,–
O=C(c1ccc(Cl)cc1)n1cnc2ccccc21,-14.8%,–
CCc1ccc(OCC(=O)NCC(c2ccc(Cl)cc2)N2CCCCC2)cc1 (centres undefined),0%,–
CCOC(=O)c1cc2c(nc1NC(=S)Nc1ccccc1)CC(C)(CC)OC2 (centres undefined),–,3.55 µM (active)
O=C(Nc1ccccc1Cl)Nc1cccc2cccnc12,19.6%,–
COc1cc(OC)cc(C(=O)Nc2ccc(S(=O)(=O)Nc3cc(C)on3)cc2)c1,1.82%,–
CCOc1ccc2[nH]c(C(=O)N/N=C/c3cccc(OC)c3OC)cc2c1,-15.4%,–
CNS(=O)(=O)c1cccc(C(=O)NC2CCCc3ccccc32)c1 (centres undefined),-15.4%,–
COc1ccc(C(C(=O)NC(C)(C)C)N(Cc2ccc(F)cc2)C(=O)CCC(=O)Nc2cc(C)on2)cc1 (centres undefined),21.9%,–
Cc1ccc(/C=N\n2c(-c3ccccc3)n[nH]c2=S)s1,–,3.98 µM (active)
Cc1cc(C)n(CCC(=O)N2CCN(S(=O)(=O)c3ccc(C)c(C)c3)CC2)n1,-23.4%,–
CCOC(=O)c1ccc(NC(=S)Nc2cc(C)cc(C)n2)cc1,–,2 µM (active)
CC(C)n1c(-c2ccncc2)n[nH]c1=S,–,12.6 µM (active)
CCOc1ccc(Nc2nc(Cc3nnc(SCC(=O)NC4CCCC4)n3C)cs2)cc1,-27%,–
COc1ccc(/C=N/Nc2nc3ccccc3o2)cc1OC,-33.2%,–
COC(=O)C1(O)CC(C(C)C)=NN1C(=O)c1ccc(Cl)cc1 (centres undefined),–,10 µM (active)

SMILES,"activity change, negative = inhibition",Potency
COCCn1cnc2c1c(=O)n(CC(=O)NN)c(=O)n2Cc1ccccc1,-27.2%,–
COC(=O)c1ccc(CNC(=O)C2CCC(=O)N(Cc3cccc(F)c3)C2)cc1 (centres undefined),8.55%,–
CCCc1nc2sc3c(c2c(=O)n1NC(=O)CCCl)CCCC3,-38.1%,–
CCCCn1c(-c2cccc(C)c2)nc2cc3[nH]c(=O)c(C(C)C)nc3cc21,-44.1%,–
COc1ccc(CCn2c(-c3ccco3)nc3nc4ccccc4nc32)cc1OC,-7.43% [at 10 µM],–
CC(=O)Nc1cccc(/C(C)=N/NC(=O)c2ccccc2Cl)c1,32.2%,–
CC(=O)Nc1ccc(Oc2ccc3c(c2)C(=O)NC3=O)cc1,20.2%,–
COc1ccc(C(CNC(=O)c2cc3c(s2)CCCC3)N2CCOCC2)cc1 (centres undefined),-19.1%,–
O=C(CN1CCN(c2cccc(Cl)c2)CC1)Nc1ccc(S(=O)(=O)N2CCOCC2)cc1,14.7%,–
CCOc1ccc(CN2CCN(CCCc3ccccc3)C(CCO)C2)cc1 (centres undefined),2.1%,–
O=C1c2ccccc2NC(c2ccccc2O)N1NS(=O)(=O)c1ccccc1 (centres undefined),-4.74%,–
S=C(NCc1ccc(Cl)cc1)NC12CC3CC(CC(C3)C1)C2,–,2 µM (active)
Cc1ccc(NC(=S)N2CCN(c3ncccn3)CC2)cc1C,–,12.6 µM (active)
CC(C)C(NC(=O)c1ccc(Cl)cc1)C(=O)O (centres undefined),5.86%,–
CCS(=O)(=O)N1Cc2ccccc2CC1C(=O)Nc1nc2ccc(F)cc2s1 (centres undefined),–,4.47 µM (active)
COc1cccc(OC)c1C(=O)NC(=S)NCc1ccco1,–,3.55 µM (active)
CSCCC(NS(=O)(=O)c1ccccc1F)C(=O)N1CC=C(c2ccccc2)CC1 (centres undefined),15.2%,–
O=C(CSCc1ccccc1)Nc1ccccc1,9.06%,–
COc1ccc(CCn2c(=N)c(C(=O)NCC3CCCO3)cc3c(=O)n4cccc(C)c4nc32)cc1OC (centres undefined),-28%,–
CN(Cc1ccccc1)C(=O)c1ccc(NC2=NC3CS(=O)(=O)CC3S2)cc1 (centres undefined),-0.867%,–
Cc1nc2ccccc2cc1O,10%,–

# — PubChem BioAssay AID2551 (National Center for Advancing Translational Sciences (NCATS), 2010)
